These results are taken from PubChem BioAssay (NCATS).

Inconclusive results are not listed. Calls of active or inactive are those of the source. Calls follow the shape of the dose curve; as a rule, active = well fitted curve in the direction sought with a large enough effect; inconclusive = small, poorly fitted or top-dose-only effect, or another doubt; inactive = no such curve, though single readings can be large; an effect the other way counts as inactive or inconclusive.
Potency is read from the fitted curve at half-maximal effect.

The nature of one experiment: qHTS of pediatric cancer cell lines to identify multiple opportunities for drug repurposing: Primary screen for A673 cells (AID 1347092). Also: nearly all actives have a fitted effect of over 45% in size. As to conditions: A673 Ewing sarcoma viability, CellTiter-Glo ATP luminescence, 48 h; series mostly up to 46 µM. The method in brief: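 A673 cells (500-1,000 cells/well in growth media) were pre-incubated 5 h at 37 degrees C, then exposed to compounds for 48 h. Viability was read as CellTiter-Glo luminescence; concentration-response curves came directly from the primary screen.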
On the technique in general: In qHTS, concentration-response curves come from the screen itself.
As for `COCC1(CO)C(=O)C2CCN1CC2` (stereo unspecified), the Potency is 2350 nM (active).
On the same count and under the same terms, then `O=S(=O)(CC1CS1)c1ccc(Oc2ccccc2)cc1` (stereo unspecified), with 9350 nM (active); and `COC1=C[C@@H]2[C@@H]3Cc4ccc(OC)c(O)c4[C@]2(CCN3C)CC1=O`, with 1480 nM (active); and `CC(C)Oc1cccc(NC(=O)c2ccccc2C(F)(F)F)c1`, with “inactive”.
In the case of `CCN1CCN(C(=O)Cc2ccc(Nc3ncc(F)c(Nc4ccc(C(=O)Nc5ccccc5Cl)cc4)n3)cc2)CC1`, the Potency is 2960 nM (active).
Same read-out and setting: then `CC(=O)N(C)c1cccc(-c2ccnc3c(C(=O)c4cccs4)cnn23)c1`, with “inactive”; and `O=c1cccc2n1CC1CNC[C@H]2C1`, with 4690 nM (active); and `O=[N+]([O-])c1cc([N+](=O)[O-])c2ccccc2c1`, with “inactive”.
Same read-out and setting: then `Cc1ccccc1-n1c(Cn2cnc3c(N)ncnc32)nc2cccc(C)c2c1=O`, with 590 nM (active); and `CC(C)[C@]12O[C@@H]1[C@@H]1O[C@]13[C@]1(O[C@H]1C[C@@H]1C4=C(CC[C@@]13C)C(=O)OC4)[C@H]2O`, with 1 nM (active); and `O=C1CCC[C@@H]2[C@H]3CCCN4CCC[C@@H](CN12)[C@@H]34`, with “inactive”.
In the case of `CC(=O)O[C@@]12CO[C@H]1C[C@H](O)[C@@]1(C)C(=O)[C@H](O)C3=C(C)[C@@H](O)C[C@@](O)([C@@H](OC(=O)c4ccccc4)[C@@H]21)C3(C)C`, the Potency was 1480 nM (active).
Regarding `CCCCCC[C@H]1C(=O)O[C@H](C)[C@H](NC(=O)c2cccc(NC=O)c2O)C(=O)O[C@@H](C)[C@@H]1OC(=O)CC(C)C`, the Potency was 296 nM (active).
As for `c1cc2ccc3cccc4ccc(c1)c2c34`, the Potency entry is “inactive”.

A short description of the next experiment: qHTS of pediatric cancer cell lines to identify multiple opportunities for drug repurposing: Primary screen for SK-N-MC cells (AID 1347093). As to conditions: SK-N-MC viability, CellTiter-Glo luminescence, 48 h; series mostly up to 46 µM. The method in brief: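 Metabolically active cells were quantified by ATP-dependent luminescence (CellTiter-Glo, 15 min at room temperature) following 48 h treatment. Cells had been plated at 500-1,000 per well and settled for 5 h beforehand.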
Take `COCC1(CO)C(=O)C2CCN1CC2` (stereo unspecified): the Potency was 1180 nM (active).
Consider `COC1=C[C@@H]2[C@@H]3Cc4ccc(OC)c(O)c4[C@]2(CCN3C)CC1=O`, for which the Potency was 13200 nM (active).
Turning to `CCN1CCN(C(=O)Cc2ccc(Nc3ncc(F)c(Nc4ccc(C(=O)Nc5ccccc5Cl)cc4)n3)cc2)CC1`, the Potency was 5260 nM (active).
Turning to `CC(=O)N(C)c1cccc(-c2ccnc3c(C(=O)c4cccs4)cnn23)c1`, the Potency entry is “inactive”.
As to `O=C(N[C@@H](COc1ccc2[nH]c(=O)[nH]c2c1)c1ccccc1)c1cccn(Cc2ccc(F)c(F)c2)c1=O`, the Potency was 18700 nM (active).
Turning to `CCCN(CCC)c1c([N+](=O)[O-])cc(S(N)(=O)=O)cc1[N+](=O)[O-]`, the Potency is 38600 nM (active).
The same measure, in the same setting: to `O=c1cccc2n1CC1CNC[C@H]2C1` belongs 4690 nM (active).
On the same count and under the same terms, to `O=[N+]([O-])c1cc([N+](=O)[O-])c2ccccc2c1` belongs 10900 nM (active); to `Cc1ccccc1-n1c(Cn2cnc3c(N)ncnc32)nc2cccc(C)c2c1=O`, 20.9 nM (active); to `CC(=Cc1csc(C)n1)[C@@H]1C[C@H]2O[C@]2(C)CCC[C@H](C)[C@@H](O)[C@@H](C)C(=O)C(C)(C)[C@@H](O)CC(=O)O1`, 1 nM (active).
In the case of `CC(C)[C@]12O[C@@H]1[C@@H]1O[C@]13[C@]1(O[C@H]1C[C@@H]1C4=C(CC[C@@]13C)C(=O)OC4)[C@H]2O`, the Potency was 1 nM (active).
For `O=C1CCC[C@@H]2[C@H]3CCCN4CCC[C@@H](CN12)[C@@H]34`, the Potency result is “inactive”.
Regarding `CC(=O)O[C@@]12CO[C@H]1C[C@H](O)[C@@]1(C)C(=O)[C@H](O)C3=C(C)[C@@H](O)C[C@@](O)([C@@H](OC(=O)c4ccccc4)[C@@H]21)C3(C)C`, the Potency was 1320 nM (active).
In the case of `CC(=Cc1csc(C)n1)[C@@H]1C[C@H]2O[C@@H]2CCC[C@H](C)[C@@H](O)[C@@H](C)C(=O)C(C)(C)[C@@H](O)CC(=O)O1`, the Potency is 1 nM (active).
On to `CCCCCC[C@H]1C(=O)O[C@H](C)[C@H](NC(=O)c2cccc(NC=O)c2O)C(=O)O[C@@H](C)[C@@H]1OC(=O)CC(C)C`, for which the Potency was 46.9 nM (active).
For the compound `CC[C@H]1C=CC=CC[C@@H](C)[C@H](O)[C@@](C)(O)C(=O)[C@@H](C)[C@H](O)[C@@H](C)C(=O)[C@@H](C)[C@H](O)[C@@H](C)C=CC(=O)O[C@@H]2[C@@H](C)[C@H](CC1)O[C@]1(CC[C@H](C)[C@H](C[C@@H](C)O)O1)[C@H]2C`, the Potency was 3.3 nM (active).
As to `C[C@H]1CCCC=CC2C[C@H](O)C[C@@H]2[C@H](O)C=CC(=O)O1` (stereo partly specified), the Potency is 1 nM (active).

A further experiment can be described thus: qHTS of pediatric cancer cell lines to identify multiple opportunities for drug repurposing: Primary screen for BT-37 cells (AID 1347094). As to conditions: BT-37 viability, CellTiter-Glo luminescence, 48 h; series mostly up to 57.3 µM. The method in brief: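 Following a 5-hour attachment period, cells at 500-1,000/well received compounds and were cultured for 48 hours. CellTiter-Glo was added and luminescence read to estimate viable, metabolically active cells.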
As for `COCC1(CO)C(=O)C2CCN1CC2` (stereo unspecified), the Potency is 1220 nM (active).
Still for that read-out and setting: then `O=S(=O)(CC1CS1)c1ccc(Oc2ccccc2)cc1` (stereo unspecified), with 19300 nM (active); and `COc1ccc(CC2NCCc3cc(OC)c(OC)cc32)cc1OC` (stereo unspecified), with “inactive”; and `CC(C)Oc1cccc(NC(=O)c2ccccc2C(F)(F)F)c1`, with “inactive”.
As for `CCN1CCN(C(=O)Cc2ccc(Nc3ncc(F)c(Nc4ccc(C(=O)Nc5ccccc5Cl)cc4)n3)cc2)CC1`, the Potency was 12200 nM (active).
In the case of `CC(=O)N(C)c1cccc(-c2ccnc3c(C(=O)c4cccs4)cnn23)c1`, the Potency entry was “inactive”.
Regarding `CCCN(CCC)c1c([N+](=O)[O-])cc(S(N)(=O)=O)cc1[N+](=O)[O-]`, the Potency is 31700 nM (active).
Regarding `O=[N+]([O-])c1cc([N+](=O)[O-])c2ccccc2c1`, the Potency entry was “inactive”.
Same read-out and setting: then `Cc1ccccc1-n1c(Cn2cnc3c(N)ncnc32)nc2cccc(C)c2c1=O`, with 3850 nM (active); and `CC(C)[C@]12O[C@@H]1[C@@H]1O[C@]13[C@]1(O[C@H]1C[C@@H]1C4=C(CC[C@@]13C)C(=O)OC4)[C@H]2O`, with 1 nM (active).
On to `CCc1c(C(=O)C(N)=O)c2c(OCC(=O)O)cccc2n1Cc1ccccc1`, for which the Potency entry was “inactive”.
In the case of `O=C1CCC[C@@H]2[C@H]3CCCN4CCC[C@@H](CN12)[C@@H]34`, the Potency result is “inactive”.
Take `c1cc2ccc3cccc4ccc(c1)c2c34`: the Potency result is “inactive”.
Turning to `CC[C@H]1C=CC=CC[C@@H](C)[C@H](O)[C@@](C)(O)C(=O)[C@@H](C)[C@H](O)[C@@H](C)C(=O)[C@@H](C)[C@H](O)[C@@H](C)C=CC(=O)O[C@@H]2[C@@H](C)[C@H](CC1)O[C@]1(CC[C@H](C)[C@H](C[C@@H](C)O)O1)[C@H]2C`, the Potency is 2.2 nM (active).
On to `C[C@H]1CCCC=CC2C[C@H](O)C[C@@H]2[C@H](O)C=CC(=O)O1` (stereo partly specified), for which the Potency was 1 nM (active).
